Rab9 prom act – activators of Rab9 promoter. Huh7 Rab9 promoter-luciferase reporter, luminescence, 24 h. Potency, µM (doses to about 9.22 µM), inactives show at the highest dose activation, negative = inhibition, usual class: activators. 320,000 tested, 2.8% active; also: % of control where 0% means no effect; nearly all actives have a fitted effect of over 60% in size
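Using Huh7 cells stably transfected with Rab9 promoter–luciferase, compounds were incubated 24 h at 37 °C, 5% CO2; luciferase luminescence was read 10 min after reagent addition.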
ELG1 genotox – inducers of genotoxicity in HEK293T ELG1-luciferase cells; AID 504466; Potency, µM (series often up to 46 µM), for the others: at the highest dose activity change, positive = activation, most hits filed as activators; HEK293T ELG1-luciferase reporter, luminescence, 16 h; 330,000 tested, 1.3% active; also: % of control where 0% means no effect; nearly all actives have a fitted effect of over 60% in size
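HEK293T cells expressing luciferase-tagged ELG1 were treated with compound or DMSO for 16 hr at 37°C. Luciferase activity was then read after 30 min with ONE-Glo at room temperature; rising signal flags genetic stress.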
SMN2 splice enh – SMN2 splice variant enhancement; 210,000 tested, 2.8% active; Potency, µM (doses to about 46.1 µM), for the others: at the top dose activity change, positive = activation, hits mostly activators; HEK293 SMN2-luciferase splicing reporter, luminescence, 30-36 h; also: % of control where 0% means no effect; nearly all actives have a fitted effect of over 55% in size
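qHTS luciferase splicing reporter: luminescence rises when SMN2 exon 7 is included in transfected HEK293 cells. Compound exposure lasted 30-36 h at 37C, with 4.5 mM final sodium butyrate as control, followed by a ONE-Glo read.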
NPC1 promoter act – activates the NPC1 promoter. Huh7 NPC1 promoter luciferase reporter, 24 h. Potency, µM (highest dose often 9.22 µM), inactives show at the highest dose activation, hits mostly activators. 320,000 tested, 2.4% active. AID 485313; also: % of control where 0% means no effect; nearly all actives have a fitted effect of over 60% in size
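Cells: Huh7 expressing luciferase under the NPC1 promoter, 1500/well. Seeded 2 h, compound added, incubated 24 h at 37 °C. Luciferase reagent, 10 min ambient, then luminescence.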
FLuc counter – firefly luciferase modulation, counter-screen for miR-21 project; P08659; purified FLuc, Km substrates, luminescence inhibition; Potency, µM (top dose mostly 57.5 µM), without a hit: at the top dose activity change, negative = inhibition, actives largely listed as inhibitors; 360,000 tested, 6.9% active; AID 588342;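 also: plate controls were vehicle for no effect and reference inhibitor for full effect; nearly all actives have a fitted effect of over 55% in size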
Target sequence (P08659 whole entry, looked up): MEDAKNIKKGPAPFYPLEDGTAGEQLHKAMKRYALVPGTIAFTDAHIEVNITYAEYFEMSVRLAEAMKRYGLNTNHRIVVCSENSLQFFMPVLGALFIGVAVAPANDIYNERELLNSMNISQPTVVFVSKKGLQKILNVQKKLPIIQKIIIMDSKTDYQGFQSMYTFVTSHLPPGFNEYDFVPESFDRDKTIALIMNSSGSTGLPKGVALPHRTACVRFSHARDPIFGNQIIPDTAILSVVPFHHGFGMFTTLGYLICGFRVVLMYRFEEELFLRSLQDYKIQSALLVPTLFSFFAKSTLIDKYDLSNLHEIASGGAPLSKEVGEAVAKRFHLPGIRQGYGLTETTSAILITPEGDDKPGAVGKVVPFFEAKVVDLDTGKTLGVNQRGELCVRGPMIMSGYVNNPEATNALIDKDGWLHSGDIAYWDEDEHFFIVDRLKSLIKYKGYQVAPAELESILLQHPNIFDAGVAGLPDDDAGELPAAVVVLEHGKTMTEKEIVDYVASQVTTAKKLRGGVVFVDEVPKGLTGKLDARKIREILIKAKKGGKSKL
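Purified P. pyralis luciferase, 10 nM final, with Km-level 10 uM D-luciferin and 10 uM ATP in 50 mM Tris acetate pH 7.5, 10 mM Mg acetate, 0.01% Tween-20, 0.05% BSA; 6-point qHTS titration about 60 µM downward; luminescence read.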
Starred values were filed as active, the others as inactive; [ ] = dose if it differs, or a comment. A selection: hits, their analogues and other compounds. The true share with any hit is near 7.4%. Calls follow the shape of the dose curve; as a rule, active = well fitted curve in the direction sought with a large enough effect; inconclusive = small, poorly fitted or top-dose-only effect, or another doubt; inactive = no such curve, though single readings can be large; an effect the other way counts as inactive or inconclusive. Potency is read from the fitted curve at half-maximal effect.

CC1CCCC(NC(=O)c2ccc3c(c2)OCO3)C1C (stereo unspecified) was read as Rab9 prom act 3.5µM*, ELG1 genotox 18µM*, NPC1 promoter act inconclusive and FLuc counter 12µM*.
CC(C)c1cc(C(=O)N/N=C/c2ccco2)n[nH]1 was read as Rab9 prom act inconclusive, ELG1 genotox inconclusive, SMN2 splice enh 16µM*, NPC1 promoter act inconclusive and FLuc counter 17µM*.
Screening O=S(=O)(Nc1ncccn1)c1ccc(-n2cnnn2)cc1 returned Rab9 prom act -7%, ELG1 genotox 1%, SMN2 splice enh 8%, NPC1 promoter act -2% and FLuc counter 1%.
Screening COc1ccc(C(=O)NNC(=O)c2ccc3ccccc3n2)cc1 returned Rab9 prom act -5%, ELG1 genotox inconclusive and NPC1 promoter act 10%.
For O=C(O)CCC(=O)/C=C/c1ccccc1 the results were Rab9 prom act 12%, ELG1 genotox -2%, NPC1 promoter act -3% and FLuc counter -11%.
O=C(N/N=C/c1ccccc1O)NC12CC3CC(CC(C3)C1)C2 was read as Rab9 prom act 6.3µM*, ELG1 genotox inconclusive, NPC1 promoter act inconclusive and FLuc counter 21µM*.
`COc1ccc(/C=C/C(=O)NC(=S)Nc2ccc(S(=O)(=O)Nc3ccc(OC)nn3)cc2)cc1` gave Rab9 prom act 0%, ELG1 genotox -4%, SMN2 splice enh 7%[1.84 µM], NPC1 promoter act -11% and FLuc counter inconclusive.
For Cc1ccc(C)c(NC(=O)c2cc(-c3cc(C)c(C)cc3O)n[nH]2)c1 the results were Rab9 prom act 3.5µM*, ELG1 genotox inconclusive, NPC1 promoter act inconclusive and FLuc counter inconclusive.
Screening Cc1onc(-c2c(F)cccc2Cl)c1C(=O)Nc1cccc(S(=O)(=O)N2CCOCC2)c1 returned ELG1 genotox -8%.
`COC(=O)C1=NN(C(=O)c2ccc(Cl)cc2)C(O)(c2ccccc2)C1` (stereo unspecified) gave Rab9 prom act 2%, ELG1 genotox 1%, SMN2 splice enh -18%, NPC1 promoter act -1% and FLuc counter 21µM*.
`COc1ccc2c(c1)C(=O)/C(=C/C=C/c1ccccc1)CC2` gave Rab9 prom act inconclusive, ELG1 genotox 5%, SMN2 splice enh 11µM*, NPC1 promoter act inconclusive and FLuc counter 9.5µM*.
Screening O=C(NC1CC(=O)N(c2cccc(F)c2)C1)C1CCCC1 (stereo unspecified) returned FLuc counter 3%.
For O=C(Nc1ncccc1O)c1ccc2c(c1)OCCO2 the results were Rab9 prom act 2.5µM*, ELG1 genotox 21µM*, NPC1 promoter act 3.5µM* and FLuc counter 15µM*.
CCOc1ccc(NC(C)C(=O)N/N=C/c2cccs2)cc1 (stereo unspecified) was read as Rab9 prom act -2%, ELG1 genotox 2%, SMN2 splice enh 16%, NPC1 promoter act -4% and FLuc counter -9%.
For CCOc1ncccc1C(=O)NCc1ccccc1F the results were Rab9 prom act -6%, ELG1 genotox 2%, SMN2 splice enh -7%, NPC1 promoter act -3% and FLuc counter -1%.
COc1ccc(N2CCN(CCCNC(=O)c3ccc4nc(N5CCCCC5)sc4c3)CC2)cc1 was read as SMN2 splice enh 0.79µM* and FLuc counter inconclusive.
CCOc1ccc(C2=Nn3c(CC)nnc3SC2)cc1 was read as Rab9 prom act 2%, ELG1 genotox inconclusive and NPC1 promoter act 0%.
`CCOC(=O)c1cccc(NC(=O)c2cc3ccccc3o2)c1` gave Rab9 prom act 1.3µM*, ELG1 genotox -4%, NPC1 promoter act inconclusive and FLuc counter 5.4µM*.
For COc1cccc(NC(=O)c2cc(-c3ccc(C)o3)nc3ccccc23)c1 the results were Rab9 prom act 22%, ELG1 genotox 2%, NPC1 promoter act 18% and FLuc counter inconclusive.
For COC(=O)c1c(C)[nH]c(C(=O)CC#N)c1C the results were Rab9 prom act 4%, ELG1 genotox 7%, SMN2 splice enh inconclusive, NPC1 promoter act -2% and FLuc counter -7%.
For CC(=O)N/N=C/c1cc(C)n(-c2ccc(Br)cc2)c1C the results were Rab9 prom act 10%, ELG1 genotox 0%, SMN2 splice enh -13%, NPC1 promoter act 5% and FLuc counter -18%.
O=C(O)c1cccc(S(=O)(=O)Nc2ccccc2-c2ccccc2)c1 was read as Rab9 prom act -3%, ELG1 genotox 0%, SMN2 splice enh -7%, NPC1 promoter act 3% and FLuc counter -15%.
Screening COC(=O)c1ccc(COc2cc(O)c3c(c2)OC(C)(C)CC3=O)cc1 returned Rab9 prom act inconclusive, ELG1 genotox 0%, SMN2 splice enh -50%, NPC1 promoter act 20% and FLuc counter 15µM*.
For Fc1ccccc1 the results were SMN2 splice enh -2%.
CC(Sc1nc2ccccc2[nH]1)C(=O)Nc1ccc2c(c1)OCCO2 (stereo unspecified) was read as Rab9 prom act 0%, ELG1 genotox 0%, SMN2 splice enh -5%, NPC1 promoter act -2% and FLuc counter 21µM*.
For C/C(=N\NC(=O)c1cc(O)ccc1O)c1cccc(NC(=O)c2cccc(Cl)c2)c1 the results were Rab9 prom act 4%, ELG1 genotox 7%, NPC1 promoter act 1% and FLuc counter 8.5µM*.
`COc1ccc(OCC(=O)N/N=C2\CCc3ccccc32)cc1` gave Rab9 prom act 7%, ELG1 genotox inconclusive, SMN2 splice enh -5%, NPC1 promoter act 2% and FLuc counter 19µM*.
Screening CC1CCN(S(=O)(=O)c2cnc[nH]2)CC1 returned Rab9 prom act -1%, ELG1 genotox 1%, NPC1 promoter act -6% and FLuc counter -2%.
Screening O=C(NC(=S)Nc1ccccc1Br)c1ccco1 returned Rab9 prom act inconclusive, ELG1 genotox inconclusive, NPC1 promoter act inconclusive and FLuc counter 11µM*.
COc1cc(Cl)ccc1OCc1cc(C(=O)N(C)CCc2cnn(C)c2)no1 was read as Rab9 prom act inconclusive, ELG1 genotox 7%[9.26 µM], NPC1 promoter act inconclusive and FLuc counter 12µM*.
For COc1cc(OC)c(Nc2c3c(nc4nc(-c5cccs5)nn24)CCCC3)cc1Cl the results were FLuc counter 24µM*.
Screening Cc1ccc2nc(-c3ccccn3)[nH]c2c1 returned Rab9 prom act 0.35µM*, ELG1 genotox inconclusive, NPC1 promoter act inconclusive and FLuc counter 1.3µM*.
`COCCCNc1ncnc2sc3c(c12)CCC(C)C3` (stereo unspecified) gave Rab9 prom act 0%, ELG1 genotox -1%, SMN2 splice enh -22%, NPC1 promoter act -2% and FLuc counter inconclusive.
For Oc1ccc(-c2csc(NCc3ccco3)n2)cc1 the results were Rab9 prom act 28%, ELG1 genotox 18µM*, SMN2 splice enh 25%, NPC1 promoter act 26% and FLuc counter 11µM*.

High-throughput results deposited in PubChem by National Center for Advancing Translational Sciences (NCATS).
